Measurements taken from PubChem BioAssay (Tox21).
Where “and” joins values, the source holds several entries; their conditions need not be identical. Equal entries are not always repeated. Records with an inconclusive call do not appear. Where a call stands in place of a potency, no number is given. Some structures have more than one record in an assay (separate samples or runs), and their calls can disagree. Calls of active or inactive are those of the source. The call rests on the fitted dose curve; in most records, active means well fitted activation curve with a large enough effect in the repeat runs; inconclusive means weak or mixed curves; inactive means flat fitted curve, though single readings scatter.

Assay: A CellTox Green Cytotoxicity Assay to monitor cytotoxicity in HepG2 cells - 40 hour (AID 1224879); further: nearly all actives have a fitted effect of over 40% in size
Conditions: CellTox Green fluorescence; series mostly up to 76.8 µM
Excerpt: National Center for Advancing Translational Sciences [NCATS]
NIH Chemical Genomics Center [NCGC]
U.S. Environmental Protection Agency [EPA]
National Institutes of Environmental Health Sciences [NIEHS]
National Toxicology Program [NTP]
Cell-based models are critical for drug discovery. Determining the natural cytotoxic effects resulting from test compounds is an essential research activity. A CellTox Green Cytotoxicity Assay to monitor cytotoxicity in real time of continues cell culture during 40 hours of the compound treatment was used to screen Tox21 10K library compounds in HepG2 cells. CellTox Green Cytotoxicity Assay is a nonlytic, homogeneous, biofluorescent method to measure cytotoxicity in cell culture after experimental manipulation. The assay system uses a proprietary asymmetric cyanine dye that is excluded from viable cells but preferentially stains the dead cell's DNA. […] Viable cells produce no appreciable increases in fluorescence. Therefore, the fluorescence signal produced by the binding interaction with dead cell DNA is proportional to cytotoxicity.
The mixture of HepG2 cell suspension and reagents were dispensed at 600cells/6 ul/well in 1536-well tissue culture treated black solid bottom plates using a Multidrop dispenser. After the assay plates were incubated at a 37 C/5% CO2 incubator for 5 hours, 23 nL of compounds dissolved in DMSO, positive and negative controls was transferred to the assay plate by a pintool work station. The plates were incubated at 37 C for 40 hours. The fluorescence intensity were measured at 0h, 8h, 16h, 24h, 32h and 40h time points using ViewLux plate reader during compound treatment.
Potency means the concentration at half of the fitted maximal effect.

SMILES	Potency
CCOP(=S)(OCC)Oc1cc(C)nc(C(C)C)n1	inactive and 24.5 µM (active)
C=CCN=C=S	inactive
Nc1ncc([N+](=O)[O-])s1	inactive
COC(=O)Nc1cccc(OC(=O)Nc2cccc(C)c2)c1	49 µM (active)
Cc1cccc(C)c1NC(=O)CN1CCCC1=O	inactive
CCOc1ccc(N)cc1	inactive
C=CC#N	inactive
Cc1cccc(C)c1N	inactive
CCOP(=S)(OCC)Oc1ccc([N+](=O)[O-])cc1	inactive
Clc1cnc(Oc2ccc(Oc3ncc(Cl)cc3Cl)cc2)c(Cl)c1	inactive
CN(C)C(=O)Nc1cccc(C(F)(F)F)c1	inactive
CNc1cnn(-c2cccc(C(F)(F)F)c2)c(=O)c1Cl	inactive
CCCOC(=O)c1ccccc1C(=O)OCCC	inactive
C=CC(=O)OCC(CC)CCCC (stereo not given)	inactive
CC(C)CCCCCCOC(=O)c1ccccc1C(=O)OCCCCCCC(C)C	inactive
CCSC(=O)N1CCCCCC1	inactive
O=C(O)C1C(C(=O)O)C2(Cl)C(Cl)=C(Cl)C1(Cl)C2(Cl)Cl (stereo not given)	inactive
Nc1ccc([As](=O)(O)O)cc1	inactive
Cl/C=C/Cl	inactive
C[C@]12CC[C@H](O)CC1=CC[C@@H]1[C@@H]2CC[C@]2(C)C(=O)CC[C@@H]12	49 µM (active) and inactive

SMILES	Potency
OCC(O)CCl (stereo not given)	inactive
Sc1ccccc1	inactive and 43.6 µM (active)
O=C/C=C/c1ccccc1	inactive
Nc1nc(N)nc(NC2CC2)n1	inactive
CCCCC(CC)C(=O)Cl (stereo not given)	inactive
C=CC(=O)OCCCCCC(C)C	inactive
[N-]=[N+]=CC(=O)OC[C@H](N)C(=O)O	43.6 µM (active) and inactive
CC(C)(C)C(=O)CCl	inactive
CN(C)C(=O)C(c1ccccc1)c1ccccc1	inactive
Oc1c(Br)cc(Br)cc1Br	inactive
CNC(=O)O/N=C/C(C)(C)SC	inactive
CSc1nnc(C(C)(C)C)c(=O)n1N	inactive
Cc1ccc(N)cc1	inactive
CNC(=O)O/N=C/C(C)(C)S(C)(=O)=O	inactive
Cc1cc(O)ccc1Cl	inactive
Cc1cccc(N)c1	inactive
Cc1cc(Cl)ccc1OC(C)C(=O)O (stereo not given)	inactive
O=C(O)COc1ccccc1	inactive
CN(C)CCC#N	inactive
O=S(=O)(O)OOS(=O)(=O)O	inactive
